About 3,100 (1.6%) of roughly 190,000 compounds were called active. Rule as the data show it: active = fold change above about 3.3; inconclusive = no clear call, values can overlap the other calls; inactive = below that. Shown is part of a subset that was picked to be rich in actives.

The nature of the assay: NF-kB upregulation, human neuronal cells – cell-based, HTS, primary screen (AID 1239). To be noted: NF-kB reporter expression, at 12.5 µM, active compounds read high.
`CCOc1ncccc1C(=O)OCC(=O)NC1CC1`: the fold change was 1.17 (inactive).
For `COC(=O)[C@H](C)[C@H]1C[C@]1(C)[C@H](NC(=O)OCc1ccccc1)c1ccccc1`, the fold change was 0.97 (inactive).
The result for `CC(NCc1nc2ccccc2n1C)C12CC3CC(CC(C3)C1)C2` (centres undefined) reads 0.85 (inactive).
Under `O=C(NCCc1ccccc1)c1ccc(OCCOc2ccccc2)cc1` stands 1.27 (inactive); under `CCN(CC(=O)NCc1cccs1)C(=O)c1ccccc1F`, 1.01 (inactive); under `COc1ccc2oc(-c3cccc(NC(=O)CSc4ccc(Cl)cc4)c3)nc2c1`, 5.09 (active).
Under `O=C(Nc1ccc2nccnc2c1)c1ccco1` stands 1.46 (inactive); under `Cc1ccc(S(=O)(=O)N(NC2=NS(=O)(=O)c3ccccc32)C(=O)c2ccccc2)cc1`, 1.06 (inactive).
For the compound `COc1ccc(Nc2nc(-c3ccccc3)cs2)cc1`, the fold change was 12.5 (active).
In the case of `Cc1ccc(S(=O)(=O)/N=C(\N)c2ccc(F)cc2)cc1`, the fold change was 1.11 (inactive).
The result for `O=C(c1ccc(N2CCOCC2)c([N+](=O)[O-])c1)N1CCN(S(=O)(=O)c2cccs2)CC1` reads 1.15 (inactive).
Under `COc1cccc(/C(C)=N/Nc2ncc(Cl)cc2Cl)c1` stands 1.88 (inactive); under `O=C(c1cc(-c2cccs2)on1)N1CCCCC1`, 5.06 (active); under `c1ccc(Nc2nc(N3CCOCC3)c3ccccc3n2)cc1`, 0.6 (inactive).
The result for `Cc1ccc(S(=O)(=O)N(C)C)cc1NC(=O)c1ccccc1Br` reads 1.05 (inactive); that for `N/C(=N\OC(=O)N1c2ccccc2Sc2ccccc21)c1ccc(Br)cc1`, 1.29 (inactive); that for `CCOC(=O)/C(C#N)=C/c1ccc(N2CCN(Cc3ccccc3)CC2)cc1`, 0.98 (inactive).
Take `CCc1nnc(NS(=O)(=O)c2ccc(NC(=S)NC(=O)c3cccs3)cc2)s1`: the fold change was 1.46 (inactive).
Under `COc1cc(SC)ccc1C(=O)Nc1cc(C)ccn1` stands 1.01 (inactive).
Consider `COc1ccc(C(=O)NC2CCN(C(=S)NCCc3ccccc3)CC2)cc1`, for which the fold change was 0.91 (inactive).
Take `COc1ccc(N(C)S(=O)(=O)c2cccc3nsnc23)cc1`: the fold change is 1.25 (inactive).
The result for `CCCn1c(NC(=O)C23CC4CC(CC(O)(C4)C2)C3)nc2ccccc21` reads 0.92 (inactive); that for `O=C(CSc1nc2ccccc2[nH]1)c1cccs1`, 3.8 (active); that for `O=C(NC(=S)Nc1ccc(NC(=O)c2cccs2)cc1)c1ccc([N+](=O)[O-])cc1`, 1.11 (inactive).
Under `Cc1ccc(C(=O)NNC(=O)c2cccs2)cc1` stands 1.67 (inactive); under `NC(=O)c1ccc(N2CCOCC2)nc1`, 0.96 (inactive).
Under `O=C(O)/C=C/c1ccc(S(=O)(=O)N2CCCCCC2)cc1` stands 1.17 (inactive).
As for `CN(c1ccccc1)c1ccc(/C=c2\s/c(=C(/C#N)C(=O)C(C)(C)C)n(Cc3ccco3)c2=O)cc1`, the fold change was 1.52 (inactive).
`c1ccc(-n2ncc3c(N4CCCC4)ncnc32)cc1`: the fold change was 5.1 (active).
For the compound `CCOC(=O)c1sc2nc(SC)nc(-c3ccccc3)c2c1N`, the fold change was 1.18 (inactive).
Consider `Cc1ccc(-c2cc(C(=O)N3CCc4ccccc4C3)no2)cc1`, for which the fold change is 1.06 (inactive).
Under `CCCCCc1ccc(-c2ccc(OCC)cc2)nc1` stands 1.81 (inactive); under `CC(=O)c1ccc(N2CCN(CC(=O)Nc3ccccc3N3CCOCC3)CC2)cc1`, 1 (inactive).
In the case of `CC(C)CCN1CCN(Cc2ccc(C(F)(F)F)cc2)CC1CCO` (centres undefined), the fold change is 0.9 (inactive).
The result for `COc1cc(S(=O)(=O)N2CCOCC2)ccc1NC(=O)COc1ccc(N(C)S(=O)(=O)c2ccc(C)cc2)cc1` reads 0.76 (inactive); that for `COc1ccc(-c2[nH]ncc2CN(C)Cc2cc(C)[nH]n2)c(F)c1`, 0.97 (inactive).
With `CCN1CCN(C(=O)CN(C)S(=O)(=O)c2ccc3ccccc3c2)CC1`, the fold change was 1 (inactive).
Under `COc1ccc(Cl)cc1C(=O)NCC#N` stands 0.94 (inactive); under `Cc1cc(N)n2nc(-c3ccc(C(C)(C)C)cc3)cc2n1`, 5.07 (active); under `CCOC(=O)C1(Cc2cccc(OC)c2)CCN(Cc2csc(C(C)=O)c2)CC1`, 0.84 (inactive).
Turning to `C(=N\Nc1ccc2ccccc2n1)/c1ccc2c(c1)OCO2`, the fold change is 1.78 (inactive).
The result for `COc1ccccc1NC(=S)N1CCN(C(c2ccccc2)c2ccccc2)CC1` reads 0.89 (inactive); that for `O=C(OCC(=O)c1cccs1)c1ccc([N+](=O)[O-])o1`, 0.88 (inactive); that for `CSCCC(Nc1nc2ccccc2s1)C(=O)O` (centres undefined), 1.16 (inactive).
Under `COc1ccc(-c2cn3cccnc3n2)cc1` stands 2.19 (inactive); under `COc1ccc2nc(SCc3ccccc3)nc(C)c2c1`, 9.79 (active).
`Cc1cccc(NC(=O)c2cc([N+](=O)[O-])ccc2N2CCN(C)CC2)c1`: the fold change was 0.95 (inactive).
Under `O=C1Nc2ccccc2C12Nc1ccccc1S2` (centres undefined) stands 1.44 (inactive); under `CCOc1ccc(C(C)=O)cc1CSc1nnc(-c2ccncc2)n1CCOC`, 0.95 (inactive).
As to `COc1ccc(/C=N/NC(=O)Nc2ccc3nsnc3c2)c(OC)c1`, the fold change is 1.11 (inactive).
The result for `CCOC(=O)C(C)n1nc(-c2ccccc2)c2ccccc2c1=O` (centres undefined) reads 0.91 (inactive); that for `COc1ccc(-c2nnc3ccc(SCc4ccccc4)nn23)cc1`, 0.97 (inactive).
Under `O=C(COC(=O)C1CCCCC1)Nc1ccc([N+](=O)[O-])cc1` stands 6.28 (active); under `COc1ccc(NS(=O)(=O)c2cc(NC(=O)C3CCCCC3)ccc2N2CCOCC2)cc1`, 0.72 (inactive).
Consider `O=C(NCCCn1ccnc1)c1cc(-c2ccccc2)on1`, for which the fold change is 8.21 (active).
On to `c1ccc2sc(NN=C3CCCC3)nc2c1`, for which the fold change is 8.8 (active).
`O=C(Nc1nc2ccccc2s1)c1ccc2c(c1)OCO2`: the fold change is 7.05 (active).
Under `CC1(C)CN(c2ccc(-c3ccnc4ncnn34)cc2)C1=O` stands 1.23 (inactive).
Take `COc1ccc(/C=C/C(=O)Nc2ccc3c(c2)OCCO3)cc1OC`: the fold change was 0.68 (inactive).
The result for `COc1cccc(NC(=O)CS(=O)(=O)c2cn(CC(=O)N3CCOCC3)c3ccccc23)c1` reads 0.88 (inactive); that for `Cc1noc(C)c1/C=N/Nc1ccc2ccccc2n1`, 4.12 (active).
In the case of `OCCC1CN(Cc2ccc3nsnc3c2)CCN1C1CCCC1` (centres undefined), the fold change is 5.55 (active).
Regarding `O=C(Nc1cc2ccccc2oc1=O)C1CCCCC1`, the fold change was 4.4 (active).
Turning to `CCOc1cc(NC(=O)CCl)c(OCC)cc1NC(C)=O`, the fold change was 2.72 (inactive).
The result for `Cc1c(NC(=O)CSc2nnnn2-c2ccc(C(=O)O)cc2)c(=O)n(-c2ccccc2)n1C` reads 1.04 (inactive); that for `COCCCNC(=S)NCCNc1nc2cc(C)c(C)cc2cc1C#N`, 0.77 (inactive); that for `CCN1CCN(c2ccc([N+](=O)[O-])cc2C(=O)c2ccc(Cl)cc2)CC1`, 1.37 (inactive).
Under `Cc1ccnc(NC(=O)CCC(=O)N(CC(=O)NCc2ccccc2)Cc2ccco2)c1` stands 0.85 (inactive); under `COc1ccc(OC)c(C(=O)CSc2nnc(-c3cccs3)o2)c1`, 1.11 (inactive).
Under `CCOc1ccc(Nc2nc(Cl)nc(N3CCN(c4ccc(OC)cc4)CC3)n2)cc1` stands 0.61 (inactive).
Regarding `Cc1ccc(-c2nn(-c3cccc(F)c3)cc2CNCCc2ccncc2)o1`, the fold change is 0.82 (inactive).
The result for `O=C1/C(=C/c2cccs2)CCC1C1CCCC1` (centres undefined) reads 5.68 (active); that for `O=C(Nc1cccnc1)c1ccc2c(c1)OCO2`, 1.47 (inactive); that for `CCSc1nnc(NC(=O)c2ccc(C)cc2)s1`, 5.31 (active).
On to `COc1ccc(-c2cc(C(=O)NCCCn3ccnc3)no2)cc1`, for which the fold change is 1.83 (inactive).
For the compound `COc1ccc(/C=C(\C#N)C(=O)ONC2=NCCCCC2)cc1`, the fold change is 1.26 (inactive).
Take `CNC(=O)CSc1nnnn1-c1ccc(C)cc1C`: the fold change is 1.23 (inactive).
The result for `COc1ccc(CCNc2nc(-c3cccc(NC(C)=O)c3)cs2)cc1OC` reads 0.5 (inactive).
With `CN1c2ccccc2-c2nc3ccccc3n2C1c1ccco1` (centres undefined), the fold change is 1.03 (inactive).
Under `NS(=O)(=O)c1ccc(Nc2nc(-c3ccccc3)cs2)cc1` stands 1.18 (inactive); under `Cc1cc(C(=O)NCCCc2ccccc2)no1`, 1.33 (inactive).
`CC1CCN(C(=S)c2cccc(O)c2)CC1`: the fold change is 1.37 (inactive).
Under `CCC1C/C(=C/c2cccs2)C(=O)/C(=C/c2cccs2)C1` (centres undefined) stands 1.07 (inactive); under `COn1c(-c2ccc(Cl)cc2Cl)nc2ncccc21`, 1.29 (inactive); under `COC(=O)C1=CN(Cc2ccc(OC)c(OC)c2)C=C(C(=O)OC)C1c1cccs1`, 0.73 (inactive).
Under `Cn1cnc(C(F)(F)F)c1-c1ccc([N+](=O)[O-])cc1` stands 1.2 (inactive); under `O=C(NCCOc1ccccc1)c1ccccc1`, 4.39 (active); under `COc1ccc2[nH]c(=O)c(-c3noc(-c4ccc(F)cc4)n3)cc2c1`, 1.09 (inactive).
Under `C/C(=C\C(=O)c1ccc(Br)cc1)N1CCCCC1` stands 1.06 (inactive); under `O=C(N/N=C/c1ccc(OCC2COCCO2)cc1)c1ccc(Br)cc1` (centres undefined), 0.81 (inactive).
In the case of `CC(C)(C)C(=O)CN1C2=NCCN2c2ccccc21`, the fold change was 1.09 (inactive).
Under `Cc1ncc(CC(=O)n2cc(C(=O)c3cc(Cl)ccc3O)cn2)s1` stands 0.9 (inactive).
For the compound `CC(CNC(=O)c1ccc(N)cc1)NC(=O)c1ccc(N)cc1` (centres undefined), the fold change was 1.46 (inactive).
For the compound `O=C(Oc1cccc(NC2=NS(=O)(=O)c3ccccc32)c1)c1ccncc1`, the fold change is 1.14 (inactive).
Under `C#CCSc1nnc(-c2sc3ccccc3c2Cl)o1` stands 3.81 (active); under `COC(=O)COc1ccc(C2NC(=O)NC(C)=C2C(=O)NCc2ccccc2)cc1OC` (centres undefined), 1.01 (inactive).
The result for `COc1cc(/C=N/NC(=O)c2cc(C)n(-c3ccc(F)cc3)c2C)cc(OC)c1O` reads 1.02 (inactive); that for `CN(C)c1ccnc(Nc2ccc(F)cc2)c1C#N`, 1.02 (inactive); that for `O=C(COc1ccc(NC(=O)c2ccccc2[N+](=O)[O-])cc1)c1ccc(F)cc1`, 1.07 (inactive).
The result for `O=C(NCCc1ccccc1)c1ccc(NC2=NC3CS(=O)(=O)CC3S2)cc1` (centres undefined) reads 1.1 (inactive).
As for `COc1ccc(CC(=O)NC(C)CCc2ccccc2)cc1` (centres undefined), the fold change was 1.03 (inactive).
The result for `C1=C(CCNc2ncnc3c2cnn3-c2ccccc2)CCCC1` reads 4.63 (active); that for `CCc1c(C)sc(NC(=O)/C=C/c2ccc3c(c2)OCO3)c1C(=O)OC`, 1.05 (inactive).
The result for `O=c1nc(N/N=C/c2ccco2)cn[nH]1` reads 1.22 (inactive).

Values taken from PubChem BioAssay AID1239 (SRMLSC, 2008).
